Test results taken from PubChem BioAssay (NCATS).
Results filed as inconclusive are left out. Where a call stands in place of a potency, no number is given. Calls of active or inactive are those of the source. The call rests on the fitted dose curve; in most records, active means well fitted curve in the direction sought with a large enough effect; inconclusive means small, poorly fitted or top-dose-only effect, or another doubt; inactive means no such curve, though single readings can be large; an effect the other way counts as inactive or inconclusive.

How the values were obtained:
[1] = target: T1, Hexokinase-4 (Homo sapiens) + Glucokinase regulatory protein (Homo sapiens) (UniProt P35557+Q14397); assay: qHTS assay for inhibitors of recombinant human GCK-GKRP interaction: Diaphorase-coupled assay (AID 743205)
T1 sequence (P35557 whole entry, looked up): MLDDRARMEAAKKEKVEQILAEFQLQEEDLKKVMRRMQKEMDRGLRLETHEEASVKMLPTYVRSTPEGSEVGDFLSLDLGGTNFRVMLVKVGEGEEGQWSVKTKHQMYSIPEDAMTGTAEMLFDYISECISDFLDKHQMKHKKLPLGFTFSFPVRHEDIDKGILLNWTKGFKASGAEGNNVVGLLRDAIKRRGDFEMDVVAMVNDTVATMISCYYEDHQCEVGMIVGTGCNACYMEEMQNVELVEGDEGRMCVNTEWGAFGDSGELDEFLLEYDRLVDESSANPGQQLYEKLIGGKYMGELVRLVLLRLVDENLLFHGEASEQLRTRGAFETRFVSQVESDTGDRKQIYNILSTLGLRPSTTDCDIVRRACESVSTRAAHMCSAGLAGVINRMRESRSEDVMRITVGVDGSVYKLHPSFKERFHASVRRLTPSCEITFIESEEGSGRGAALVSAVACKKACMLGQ
T1 sequence (Q14397 whole entry, looked up): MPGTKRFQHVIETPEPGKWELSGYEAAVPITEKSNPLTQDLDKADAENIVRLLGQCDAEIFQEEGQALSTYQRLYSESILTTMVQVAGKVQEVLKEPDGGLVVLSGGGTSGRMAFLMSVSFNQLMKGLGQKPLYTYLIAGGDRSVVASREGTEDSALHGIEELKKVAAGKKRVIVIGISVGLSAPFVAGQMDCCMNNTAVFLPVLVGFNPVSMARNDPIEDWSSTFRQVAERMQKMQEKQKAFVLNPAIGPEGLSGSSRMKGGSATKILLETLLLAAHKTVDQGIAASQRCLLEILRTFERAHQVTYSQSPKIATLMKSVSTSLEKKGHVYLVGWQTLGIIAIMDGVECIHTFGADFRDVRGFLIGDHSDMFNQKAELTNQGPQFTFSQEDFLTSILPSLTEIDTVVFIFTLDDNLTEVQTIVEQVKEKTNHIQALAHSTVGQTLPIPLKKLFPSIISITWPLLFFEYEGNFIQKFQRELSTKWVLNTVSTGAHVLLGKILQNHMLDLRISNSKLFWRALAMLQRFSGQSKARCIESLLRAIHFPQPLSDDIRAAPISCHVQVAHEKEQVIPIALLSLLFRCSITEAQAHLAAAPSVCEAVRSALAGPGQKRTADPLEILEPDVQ
Summary of the method: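 Resorufin fluorescence (525/590 nm), read each minute over 30 min, reports GCK activity coupled via G6PDH and diaphorase. Reaction: 10 nM GST-GCK, 10 nM FLAG-GKRP, 5 mM glucose, 0.4 mM ATP, 0.15 mM NADP+, 0.1 mM resazurin.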

[2] = target: T1, Hexokinase-4 (Homo sapiens) + Glucokinase regulatory protein (Homo sapiens); assay: qHTS assay for inhibitors of recombinant human GCK-GKRP interaction: ADP-Glo assay (AID 743206)
Summary of the method: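 GST-GCK and FLAG-GKRP (15 nM each in the dispensed mix, with 2 uM S6P) react with 0.4 mM ATP and 5 mM glucose (final) in Hepes pH 7.6 for 60 min at room temperature. ADP is measured by ADP-Glo luminescence.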

[3] = target: T1, Hexokinase-4 (Homo sapiens) + Glucokinase regulatory protein (Homo sapiens); assay: qHTS assay for inhibitors of recombinant human GCK-GKRP interaction: HTRF assay (AID 743207)
Summary of the method: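 HTRF read-out (ex 320 nm; 615/665 nm emission) after 60 min RT equilibration of 5 nM GST-GCK, 5 nM FLAG-GKRP, 2 uM S6P, compound and anti-FLAG/anti-GST detection antibodies; signal normalized between DMSO wells with and without GCK.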

[4] = qHTS Assay for Identifying Gametocytocidal Compounds (AID 743244); further: potency means the concentration at half of the fitted maximal effect;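 on max response: actives lower the fluorescent signal which means gametocytes are killed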; details: P. falciparum 3D7 stage III-V gametocytes, alamarBlue, 72 h; max response: active compounds read low
Summary of the method: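 A resazurin-based viability read-out was applied to mature P. falciparum gametocytes: 72 h compound treatment, then 24 h dye incubation, with falling fluorescence signalling gametocytocidal effect.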

[5] = qHTS assay for cell viability of HEK293 cells (AID 743288); details: ATP luminescence (CellTiter-Glo), 18 h; max response: active compounds read low; further: nearly all actives have a fitted effect of over 50% in size
Summary of the method: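 Environmental chemicals tested in qHTS format against parental HEK293 cells; 18 h treatment, 37 C; read-out ATP luminescence (CellTiter-Glo), 30 min RT development.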

[6] = qHTS assay for cell viability of the p53RE-bla HCT-116 cell line (AID 743292); further: nearly all actives have a fitted effect of over 55% in size
Summary of the method: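 CellSensor p53RE-bla HCT-116 cells (4,000/well) pre-incubated 5 h at 37 C, then exposed to compounds in DMSO for 16 h at 37 C. Viability read as ATP content by CellTiter-Glo luminescence after 30 min at room temperature.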

For `Cc1nc(N=Nc2ccc(C(=O)O)cc2)c(COP(=O)(O)O)c(C=O)c1O`, the Potency [1] was “inactive”, the Potency [2] was “inactive” and the Potency [3] was “inactive”. The max response [4] was 5.37% (inactive).
In the case of `CC1=C(/C=C/C(C)=C/C=C/C(C)=C\C(=O)O)C(C)(C)CCC1`, the max response [5] is reported as 0.628% (inactive) and the Potency [6] is reported as “inactive”.
For `N[C@H](C(=O)O)[C@H](O)C(=O)O`, the Potency [3] was “inactive” and the max response [4] was 13.2% (inactive).
With `N[C@H](C(=O)O)[C@H]1C[C@@H]1C(=O)O` the Potency [3] was “inactive” and the max response [4] was 18.4% (inactive).
With `CN1CCC2(CCN3CCc4c(oc5ccccc45)C3C2)N(C)C1=O` (stereo not given) the Potency [2] was “inactive”, the Potency [3] was “inactive” and the max response [4] was 28.4% (inactive).
In the case of `CNCCc1cnc(CCC(c2ccccc2)c2ccccc2)[nH]1`, the Potency [2] is reported as “inactive”, the Potency [3] is reported as “inactive” and the Potency [4] is reported as 1260 nM (active).
For `CCCc1c(OCCCOc2ccc(OCC(=O)O)cc2)ccc(C(C)=O)c1O`, the Potency [3] was “inactive”, the max response [5] was -9.62% (inactive) and the Potency [6] was “inactive”.
For `O=C(O)C1=CCCN(CCON=C(c2ccccc2)c2ccccc2)C1`, the Potency [2] was “inactive”, the Potency [3] was “inactive” and the max response [4] was -12.8% (inactive).
For `CCCC(=O)NCCc1c2n(c3ccc(OC)cc13)CCCc1ccccc1-2`, the Potency [2] was “inactive” and the Potency [3] was “inactive”.
With `O=c1ccc2c(OCCCCc3ccccc3)c3ccoc3cc2o1` the Potency [2] was “inactive” and the max response [4] was 10.3% (inactive).
In the case of `O=[N+]([O-])c1cccc2c(Br)[nH]nc12`, the Potency [2] is reported as “inactive” and the max response [4] is reported as -25.7% (inactive).
With `COc1ccccc1N1CCN(CCCNc2c(C)c(=O)n(C)c(=O)n2C)CC1` the Potency [2] was “inactive”, the Potency [3] was “inactive” and the max response [4] was -1.96% (inactive).
For `CN[C@H](CC(=O)O)C(=O)O`, the Potency [2] was “inactive” and the max response [4] was 19.8% (inactive).
For `Brc1c(Br)c(Br)c2[nH]cnc2c1Br`, the Potency [3] was “inactive” and the max response [4] was 7.09% (inactive).
